# Measurements: PubChem BioAssay
# Calls of active or inactive are those of the source.
# System: not listed separately
# Assay: S6 kinase pathway phospho-S6 level changes – cell-based, A549, cytoblot, luminescence, serum-stimulated, primary screen (AID 1158);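 note: serum-stimulated A549 lung adenocarcinoma cells; signal is phosphorylated S6 detected by cytoblot immunostaining with HRP secondary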
# Conditions: 5 h, higher = more signal
row,Structure (SMILES),z-score
1,COc1ccc(O[C@H]2C=C[C@@H](c3ccccc3)O[C@@H]2CON=C(C)CCN2CCc3nc(-c4ccccc4)c(-c4ccccc4)cc3C2)cc1,-0.0313
2,C#CCCCON=C1C[C@@H](O)[C@@H](O)[C@@H]2[C@@H]3C(=O)N(c4ccc(F)cc4F)C(=O)[C@@H]3CC[C@@H]12,-0.404
3,Cc1ccc(S(=O)(=O)N[C@H]2COC(=O)CC=C[C@@H](C)COC(=O)CC=C[C@@H]2C)cc1,-0.41
4,CC(C)CON=C1C[C@@H](O)[C@@H](O)[C@@H]2[C@@H]3C(=O)N(C[C@@H]4CCCO4)C(=O)[C@@H]3CC[C@@H]12,0.324
5,Cc1ccc(S(=O)(=O)OC[C@H]2CN3[C@H](c4ccc(Br)cc4)[C@@H](C)CC[C@H]3C(=O)O2)cc1,0.0084

# Target: NADPH oxidase 2 (Homo sapiens) (UniProt P04839)
# Assay: compounds shifting NOX2 Amplex Red fluorescence – cell-based, HEK293-NOX2, PMA-stimulated, NOX inhibitor project, primary screen (AID 1159); note: test concentration not given here
# Conditions: 45 min, higher = more signal, called active from +8 up or from −8 down
# Sequence of NADPH oxidase 2 (Homo sapiens) (P04839 whole entry, looked up): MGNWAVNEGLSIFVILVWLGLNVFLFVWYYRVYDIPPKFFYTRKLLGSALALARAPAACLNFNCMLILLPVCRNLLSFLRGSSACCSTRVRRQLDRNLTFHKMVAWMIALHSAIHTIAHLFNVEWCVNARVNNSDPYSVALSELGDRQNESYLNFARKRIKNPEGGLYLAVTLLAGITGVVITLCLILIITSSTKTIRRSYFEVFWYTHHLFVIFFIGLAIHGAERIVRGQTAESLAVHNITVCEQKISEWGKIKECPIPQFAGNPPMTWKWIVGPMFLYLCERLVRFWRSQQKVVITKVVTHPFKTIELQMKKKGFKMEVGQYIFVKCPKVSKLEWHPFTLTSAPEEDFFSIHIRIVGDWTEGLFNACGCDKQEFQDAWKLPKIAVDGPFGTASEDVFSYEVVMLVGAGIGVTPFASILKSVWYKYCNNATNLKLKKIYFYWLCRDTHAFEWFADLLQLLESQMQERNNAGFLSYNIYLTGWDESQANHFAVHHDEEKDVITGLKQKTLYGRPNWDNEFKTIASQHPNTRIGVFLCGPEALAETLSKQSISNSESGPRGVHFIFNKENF
row,Structure (SMILES),z-score
1,Cc1cc2c(nc1C)CCCCN2CC(C)ON=C[C@@H](C)[C@H](OCc1ccccc1)C(C)C (stereo partly specified),-0.892 (inactive)
2,CO[C@@H]1C=CCC(=O)N2CCC[C@H]2C(=O)OC[C@@H](C)C(=O)OC[C@H]1C,-0.805 (inactive)
3,CO[C@@H]1C=CCC(=O)N[C@@H](C)C(=O)OC[C@@H](OC)[C@H](C)CCCC(=O)OC[C@H]1C,0.57 (inactive)
4,COc1ccc(COC(=O)NN=C2C[C@@H](O)[C@@H](O)[C@@H]3[C@@H]4C(=O)N(c5ccc(F)cc5F)C(=O)[C@@H]4CC[C@H]23)cc1,-0.407 (inactive)
5,CC(C)[C@@H](OCc1ccccc1)[C@H](C)C=NOC[C@@H](O)COCc1ccco1,-0.0623 (inactive)
6,O=C1[C@H]2[C@H]3[C@H](O)[C@H](O)CC(=NOCc4ccccc4)[C@@H]3CC[C@H]2C(=O)N1C[C@@H]1CCCO1,0.434 (inactive)
7,CC(C)=CCCC(C)=CCON=C1C[C@@H](O)[C@@H](O)[C@@H]2[C@@H]3C(=O)N(C(C)(C)C)C(=O)[C@@H]3CC[C@H]12,0.799 (inactive)
8,CCOC(=O)[C@H](Cc1ccccc1)NC(=O)CCC1CC(OC(=O)NCCc2ccc(F)cc2)CC2(CCCC(COC(=O)NCCc3ccccc3OC)O2)O1 (stereo partly specified),-0.106 (inactive)
9,COc1ccc(COC(=O)NN=C2C[C@@H](O)[C@@H](O)[C@@H]3[C@@H]4C(=O)N(C5CCCCC5)C(=O)[C@@H]4CC[C@H]23)cc1,-0.248 (inactive)
10,CC(C)=CCCC(C)=CCON=C1C[C@@H](O)[C@@H](O)[C@@H]2[C@@H]3C(=O)N(C4CCCCC4)C(=O)[C@@H]3CC[C@@H]12,0.606 (inactive)
11,COC(=O)[C@@H]1CC[C@H](C)[C@@H](c2ccc(C)cc2)N1C(=O)c1ccc(C=NO[C@@H]2O[C@H](COC(C)=O)[C@@H](OC(C)=O)[C@H](OC(C)=O)[C@H]2OC(C)=O)cc1,-0.454 (inactive)
12,COc1cccc([C@H]2Oc3ccc(OC)cc3C(=NOC[C@@H](O)[C@H]3O[C@@H]4OC(C)(C)O[C@@H]4[C@H]3O)[C@@H]2O)c1,-0.895 (inactive)
13,O=C1[C@H]2[C@H]3[C@H](O)[C@H](O)CC(=NO[C@@H]4O[C@H](CO)[C@@H](O)[C@H](O)[C@H]4O)[C@H]3CC[C@H]2C(=O)N1c1cccc(Oc2ccccc2)c1,0.7 (inactive)
14,CCN1C(=O)[C@H]2[C@H]3[C@H](O)[C@H](O)CC(=NOCC(C)C)[C@@H]3CC[C@H]2C1=O,0.603 (inactive)
15,CC(C)C[C@H](NC(=O)CCC1CC(OC(=O)NCc2cccc3ccccc23)CC2(CCCC(COC(=O)NCc3ccccc3)O2)O1)C(=O)NCC(c1ccccc1)c1ccccc1 (stereo partly specified),0.871 (inactive)
16,COC(=O)CC=C[C@@H](C)[C@@H](C=NOC[C@H]1O[C@H](c2ccccc2)C=C[C@@H]1Oc1ccc(OC)cc1)NS(=O)(=O)c1ccc(C)cc1,-0.273 (inactive)
17,C#CCCCON=C1C[C@@H](O)[C@@H](O)[C@@H]2[C@@H]3C(=O)N(c4ccc(F)cc4F)C(=O)[C@@H]3CC[C@H]12,-0.76 (inactive)
18,CO[C@H]1COC(=O)[C@@H](Cc2ccccc2)NC(=O)[C@@H](C)COC(=O)CCC[C@@H]1C,-0.785 (inactive)

row,Structure (SMILES),z-score
1,COc1cccc([C@H]2Oc3ccc(OC)cc3C(=NO[C@@H](C)c3cn([C@H](CO)Cc4ccccc4)nn3)[C@@H]2O)c1,-0.0734 (inactive)
2,CCOC(=O)NN=C1C[C@@H](O)[C@@H](O)[C@@H]2[C@@H]3C(=O)N(Cc4ccc5c(c4)OCO5)C(=O)[C@@H]3CC[C@H]12,-3.49 (inactive)
3,O=C(NN=C1C[C@@H](O)[C@@H](O)[C@@H]2[C@@H]3C(=O)N(C[C@@H]4CCCO4)C(=O)[C@@H]3CC[C@H]12)OCc1ccccc1,-0.92 (inactive)
4,CC(C)CON=C1C[C@@H](O)[C@@H](O)[C@@H]2[C@@H]3C(=O)N(c4ccc(F)cc4F)C(=O)[C@@H]3CC[C@H]12,-1.13 (inactive)
5,C[C@@H](c1ccccc1)N1C(=O)[C@H]2[C@H]3[C@H](O)[C@H](O)CC(=NO[C@@H]4O[C@H](CO)[C@@H](O)[C@H](O)[C@H]4O)[C@@H]3CC[C@H]2C1=O,-0.119 (inactive)
6,CCOC(=O)[C@H](CC(C)C)NC(=O)CCC1CC(OC(=O)NCc2ccc3c(c2)OCO3)CC2(CCCC(COC(=O)NCC3CCCCC3)O2)O1 (stereo partly specified),-0.541 (inactive)
7,O=C1[C@H]2[C@H]3[C@H](O)[C@H](O)CC(=NOC[C@@H](O)COCc4ccco4)[C@H]3CC[C@H]2C(=O)N1C[C@@H]1CCCO1,0.276 (inactive)
8,CCOC(=O)NN=C1C[C@@H](O)[C@@H](O)[C@@H]2[C@@H]3C(=O)N([C@@H](C)c4ccccc4)C(=O)[C@@H]3CC[C@@H]12,-0.819 (inactive)
9,CC(CCN1CCCc2nc(C)c(C)cc21)=NOC(C)CN1CCCCc2nc(C)c(C)cc21 (stereo unspecified),-0.397 (inactive)
10,CO[C@H]1COC(=O)[C@H](C)NC(=O)CC=C[C@@H](C)[C@H](OC)COC(=O)[C@@H](OCc2ccccc2)C=C[C@@H]1C,1.18 (inactive)
11,COC(=O)[C@H](C)NC(=O)CCC1CC(OC(=O)NCCc2ccc(F)cc2)CC2(CCCC(COC(=O)NCc3cccc(C(F)(F)F)c3)O2)O1 (stereo partly specified),1.23 (inactive)
12,CCOC(=O)CCN1C(=O)[C@H]2[C@H]3[C@H](O)[C@H](O)CC(=NOCC(C)C)[C@H]3CC[C@H]2C1=O,-0.864 (inactive)
13,CCOC(=O)NN=C1C[C@@H](O)[C@@H](O)[C@@H]2[C@@H]3C(=O)N([C@@H](C)c4ccccc4)C(=O)[C@@H]3CC[C@H]12,1.35 (inactive)
14,COc1ccc(O[C@H]2C=C[C@@H](c3ccccc3)O[C@@H]2CON=C(C)CCN2CCc3nc(-c4ccccc4)c(-c4ccccc4)cc3C2)cc1,0.168 (inactive)
15,C#CCCCON=C1C[C@@H](O)[C@@H](O)[C@@H]2[C@@H]3C(=O)N(c4ccc(F)cc4F)C(=O)[C@@H]3CC[C@@H]12,2.01 (inactive)
16,Cc1ccc(S(=O)(=O)N[C@H]2COC(=O)CC=C[C@@H](C)COC(=O)CC=C[C@@H]2C)cc1,0.225 (inactive)
17,CC(C)CON=C1C[C@@H](O)[C@@H](O)[C@@H]2[C@@H]3C(=O)N(C[C@@H]4CCCO4)C(=O)[C@@H]3CC[C@@H]12,0.957 (inactive)
18,Cc1ccc(S(=O)(=O)OC[C@H]2CN3[C@H](c4ccc(Br)cc4)[C@@H](C)CC[C@H]3C(=O)O2)cc1,0.407 (inactive)
